Results taken from the supplement of paper PMC8371130.
Counter-ions that a name gives are not always drawn.

Test system: HL-1
Assay: relative cell viability (CellTiter-Glo) vs DMSO control (% of DMSO control); higher = more viable cells
Summary of the method: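 Cell viability was determined from CellTiter-Glo luminescence, expressed relative to vehicle-treated control cells. The cells were HL-1 mouse atrial cardiomyocytes, plated at 1000 cells per well in 384-well plates with compounds at 40, 200, 1000 or 5000 nM in 0.01% DMSO. One day after plating, they underwent 48 h of hypoxia (1% O2) in a hypoxic workstation followed by 24 h of reoxygenation in a normal incubator, or were kept in normoxia for an equal time.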

[1] = oxygen condition: hypoxia 48 h (1% O2) + reoxygenation 24 h, 40 nM
[2] = oxygen condition: hypoxia 48 h (1% O2) + reoxygenation 24 h, 200 nM
[3] = oxygen condition: hypoxia 48 h (1% O2) + reoxygenation 24 h, 1000 nM
[4] = oxygen condition: hypoxia 48 h (1% O2) + reoxygenation 24 h, 5000 nM
[5] = oxygen condition: normoxia 72 h, 40 nM
[6] = oxygen condition: normoxia 72 h, 200 nM
[7] = oxygen condition: normoxia 72 h, 1000 nM
[8] = oxygen condition: normoxia 72 h, 5000 nM

Compound | relative cell viability [1] | relative cell viability [2] | relative cell viability [3] | relative cell viability [4] | relative cell viability [5] | relative cell viability [6] | relative cell viability [7] | relative cell viability [8]
CN(C)CCc1c[nH]c2ccc(Cn3cncn3)cc12 [Rizatriptan Benzoate] | 103 | 108 | 110 | 107 | 109 | 104 | 110 | 113
Cc1ccc(Nc2nccc(N(C)c3ccc4c(C)n(C)nc4c3)n2)cc1S(N)(=O)=O [Pazopanib HCl] | 94.1 | 106 | 105 | 109 | 103 | 113 | 104 | 109
O=C(O[C@H]1CN2CCC1CC2)N1CCc2ccccc2[C@@H]1c1ccccc1 [Solifenacin succinate] | 110 | 111 | 115 | 106 | 104 | 112 | 105 | 113
CNCC[C@H](Oc1cccc2ccccc12)c1cccs1 [Duloxetine HCl] | 92 | 96 | 99.8 | 92.8 | 89.9 | 94.3 | 106 | 104
C[C@H]1O[C@H](O[C@H]2[C@H](O)[C@@H](O)[C@@H](O[C@H]3[C@H](O)[C@@H](O)C(O)O[C@@H]3CO)O[C@@H]2CO)[C@H](O)[C@@H](O)[C@@H]1N[C@H]1C=C(CO)[C@@H](O)[C@H](O)[C@H]1O (stereo partly specified) [Acarbose] | 106 | 108 | 108 | 107 | 106 | 107 | 111 | 107
CCC(NC(C)C)C(O)c1ccc(O)c(O)c1 (stereo unspecified) [Isoetharine Mesylate] | 98.5 | 96.3 | 95.5 | 106 | 95.4 | 107 | 78.7 | 111
Cc1cnc(C(=O)NCCc2ccc(S(=O)(=O)NC(=O)NC3CCCCC3)cc2)cn1 [Glipizide] | 109 | 108 | 108 | 109 | 106 | 97.1 | 106 | 110
CC[C@]1(O)C[C@H]2CN(CCc3c([nH]c4ccccc34)[C@@](C(=O)OC)(c3cc4c(cc3OC)N(C=O)[C@H]3[C@@](O)(C(=O)OC)[C@H](OC(C)=O)[C@]5(CC)C=CCN6CC[C@]43[C@@H]65)C2)C1 [Vincristine] | 38.3 | 40.4 | 44.4 | 42 | 32.5 | 29.1 | 32.3 | 41.1
CN(C)CCc1c[nH]c2ccc(C[C@H]3COC(=O)N3)cc12 [Zolmitriptan] | 105 | 104 | 104 | 110 | 108 | 104 | 102 | 102
C=CCc1cc(OC)c(O)c(C(=O)NCCO)c1 [Alibendol] | 103 | 102 | 108 | 113 | 101 | 104 | 112 | 115
COC(c1ccccc1)(c1ccccc1)[C@H](Oc1nc(C)cc(C)n1)C(=O)O [Ambrisentan] | 105 | 97.3 | 109 | 105 | 95.1 | 94 | 102 | 99.8
CCOCC(O)COc1ccc(NC(=O)CC[S+](C)C)cc1 (stereo unspecified) [Suplatast tosylate] | 106 | 103 | 99.4 | 107 | 101 | 101 | 108 | 120
Cc1c(-c2ccccc2)oc2c(C(=O)OCCN3CCCCC3)cccc2c1=O [Flavoxate HCl] | 96.7 | 102 | 108 | 108 | 103 | 101 | 106 | 109
CCOC(=O)C1=C(COCCN)NC(C)=C(C(=O)OC)C1c1ccccc1Cl (stereo unspecified) [Amlodipine] | 102 | 101 | 113 | 100 | 107 | 107 | 93.2 | 106
O=c1[nH]c(=O)n([C@H]2C[C@H](O)[C@@H](CO)O2)cc1F [Floxuridine] | 49.5 | 40.7 | 31.4 | 17.4 | 46.1 | 41.5 | 28.6 | 16.3
C=C1/C(=C\C=C2/CCC[C@]3(C)[C@@H]([C@H](C)CCCC(C)C)CC[C@@H]23)C[C@@H](O)C[C@@H]1O [Alfacalcidol] | 109 | 104 | 118 | 106 | 108 | 104 | 88.5 | 106
O=C(O)c1cccnc1 [Niacin] | 107 | 107 | 98 | 109 | 110 | 111 | 106 | 93.9
COc1ccc2c(c1)C(=O)N(CCc1ccc(S(=O)(=O)NC(=O)NC3CCCCC3)cc1)C(=O)C2(C)C [Gliquidone] | 97.7 | 108 | 102 | 113 | 96.6 | 114 | 110 | 116
CC(C)c1nc(CN(C)C(=O)N[C@@H](CCN2CCOCC2)C(=O)N[C@H](CC[C@H](Cc2ccccc2)NC(=O)OCc2cncs2)Cc2ccccc2)cs1 [Cobicistat] | 109 | 109 | 108 | 120 | 111 | 107 | 108 | 113
CCCNC(C)C(=O)Nc1ccccc1C (stereo unspecified) [Prilocaine] | 96.7 | 101 | 105 | 104 | 92.2 | 92.1 | 92.3 | 97.4
O=C1c2cccc3c2[C@H](CCC3)CN1[C@@H]1CN2CCC1CC2 [Palonosetron HCl] | 103 | 109 | 112 | 97 | 101 | 103 | 86.6 | 104

Compound | relative cell viability [1] | relative cell viability [2] | relative cell viability [3] | relative cell viability [4] | relative cell viability [5] | relative cell viability [6] | relative cell viability [7] | relative cell viability [8]
O=C1Cc2cc(CCN3CCN(c4nsc5ccccc45)CC3)c(Cl)cc2N1 [Ziprasidone hydrochloride] | 105 | 101 | 106 | 102 | 107 | 98.2 | 104 | 98.4
CN1CCN(CCCN2c3ccccc3Sc3ccc(Cl)cc32)CC1 [Prochlorperazine Dimaleate] | 114 | 111 | 106 | 113 | 98.7 | 99.3 | 102 | 105
CC(C)C[C@H](NC(=O)[C@H](CCc1ccccc1)NC(=O)CN1CCOCC1)C(=O)N[C@@H](Cc1ccccc1)C(=O)N[C@@H](CC(C)C)C(=O)[C@@]1(C)CO1 [Carfilzomib] | 3.62 | 3.8 | 4.12 | 3.78 | 3.3 | 4.04 | 3.72 | 3.71
CS(=O)(=O)CCNCc1ccc(-c2ccc3ncnc(Nc4ccc(OCc5cccc(F)c5)c(Cl)c4)c3c2)o1 [Lapatinib] | 101 | 97.4 | 99.7 | 104 | 93.2 | 96.8 | 94 | 102
CCCCC(=O)O[C@H]1CC[C@H]2[C@@H]3CCc4cc(O)ccc4[C@H]3CC[C@]12C [Estradiol valerate] | 100 | 103 | 108 | 108 | 98.8 | 103 | 102 | 118
CCN(CCCc1ccccc1)CCCc1ccccc1 [Alverine Citrate] | 107 | 110 | 102 | 110 | 102 | 105 | 106 | 113
C[C@]12CCC3=C4CCC(=O)C=C4CC[C@H]3[C@@H]1CC[C@@]2(O)CC#N [Dienogest] | 103 | 104 | 106 | 103 | 105 | 102 | 107 | 107
CN(C)[C@@H](CCOc1cccc2ccccc12)c1ccccc1 [Dapoxetine hydrochloride] | 96.3 | 102 | 99.8 | 89.2 | 101 | 103 | 104 | 76.3
Nc1cccc2c1C(=O)N(C1CCC(=O)NC1=O)C2=O (stereo unspecified) [Pomalidomide] | 100 | 97.5 | 103 | 112 | 96.9 | 104 | 103 | 113
CC(C)(OCc1nn(Cc2ccccc2)c2ccccc12)C(=O)O [Bindarit] | 99.2 | 99.8 | 100 | 3.69 | 96.7 | 100 | 95.7 | 3.69
O=C(O)c1cn(C2CC2)c2cc(N3CCNCC3)c(F)cc2c1=O [Ciprofloxacin] | 107 | 100 | 99.7 | 121 | 97.4 | 99.2 | 107 | 121
O=c1c(-c2ccc(O)cc2)coc2cc(O)ccc12 [Daidzein] | 107 | 102 | 105 | 113 | 107 | 107 | 105 | 118
CCN(CC)CC#CCOC(=O)C(O)(c1ccccc1)C1CCCCC1 (stereo unspecified) [Oxybutynin chloride] | 94.2 | 99.1 | 98.7 | 98.8 | 104 | 96.3 | 91.2 | 107
O=C(O)/C=C/c1ccc(Cn2ccnc2)cc1 [Ozagrel] | 102 | 97.4 | 85.7 | 29.5 | 105 | 107 | 90 | 18
CN1C[C@@H]2C[C@H]1CN2c1cc2c(cc1F)c(=O)c(C(=O)O)cn2C1CC1 [Danofloxacin Mesylate] | 106 | 104 | 111 | 108 | 111 | 101 | 103 | 107
CC(C[N+](C)(C)C)OC(N)=O (stereo unspecified) [Bethanechol chloride] | 96.1 | 99.6 | 107 | 86.9 | 104 | 104 | 98.4 | 111
COc1ccccc1OCC(O)COC(N)=O (stereo unspecified) [Methocarbamol] | 104 | 107 | 108 | 119 | 101 | 112 | 106 | 114
CCC(=O)O[C@]1(C(=O)CCl)[C@@H](C)C[C@H]2[C@@H]3CCC4=CC(=O)C=C[C@]4(C)[C@@]3(F)[C@@H](O)C[C@@]21C [Clobetasol propionate] | 98.2 | 94.4 | 94.5 | 97.3 | 92.3 | 90.1 | 88.3 | 94.5
Nc1nc(N)nc(-c2cc(Cl)ccc2Cl)n1 [Irsogladine] | 101 | 104 | 107 | 109 | 98.2 | 104 | 108 | 107
O=C1[C@@H]2[C@H]3CC[C@H](C3)[C@@H]2C(=O)N1C[C@@H]1CCCC[C@H]1CN1CCN(c2nsc3ccccc23)CC1 [Lurasidone HCl] | 96.8 | 101 | 100 | 99.9 | 101 | 104 | 102 | 102
NS(=O)(=O)c1cc2c(cc1Cl)NC(C(Cl)Cl)NS2(=O)=O (stereo unspecified) [Trichlormethiazide] | 109 | 109 | 118 | 119 | 107 | 115 | 112 | 114
